CtBP-E1A blk: blocks the CtBP interaction with E1A; AlphaScreen GST-E1A/His-CtBP binding, 1536-well; active compounds read low; activity change, % (test concentration not listed); 340,000 tested, 0.49% active; AID 651724
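Steps: dispense buffer (Tris pH 8.0, NaCl 300 mM, TCEP 1 mM, BSA, Tween 20); add 5X protein mix (GST-E1A, His-CtBP, 125 nM each); pin 23 nL compound; 2 h at 37 °C, dark; add 5X beads (50 ug/mL); 1 h; read.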
Six1-Eya2 blk: Six1/Eya2 interaction inhibition. Q15475+O00167. AlphaScreen GST-Six1/His-Eya2 binding, biochemical; active compounds read low. activity change, % (test concentration not listed). 360,000 tested, 0.56% active
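Compounds are tested against tagged Six1 and Eya2 proteins bridged by glutathione donor and nickel acceptor beads; after a one-hour incubation at 37 °C without light, AlphaScreen emission is recorded.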
pAkt inh: blocks phosphorylation of Akt; AID 651550; 360,000 tested, 0.32% active; activity change, % for hits at 50 µM; Neuro2A IGF-stimulated pAkt S473 HTRF, 20 min; active compounds read low; in the data active = activity change below about -80%; inconclusive = mostly about -51% to -80%
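Neuro2A cells in DMEM with 0.5% FBS, overnight at 37 deg C, given compound at single 50 µM final, then IGF (6 nM final) for 20 min at 37 deg C. Lysed; phospho-Akt Ser473 by HTRF after 24 h, 665/615 ratio.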
PI5P4K alpha inh: inhibitors of human PI5P4K alpha. PI5P4Kalpha enzyme, ADP-Glo luminescence, 60 min; active compounds read low. max response, %. 330,000 tested, 1.2% active. P48426; active = max response of -50% or lower; inconclusive = between -30% and -50%; inactive = -30% or higher; note: value at the top dose of about 77 µM
Target sequence (P48426 whole entry, looked up): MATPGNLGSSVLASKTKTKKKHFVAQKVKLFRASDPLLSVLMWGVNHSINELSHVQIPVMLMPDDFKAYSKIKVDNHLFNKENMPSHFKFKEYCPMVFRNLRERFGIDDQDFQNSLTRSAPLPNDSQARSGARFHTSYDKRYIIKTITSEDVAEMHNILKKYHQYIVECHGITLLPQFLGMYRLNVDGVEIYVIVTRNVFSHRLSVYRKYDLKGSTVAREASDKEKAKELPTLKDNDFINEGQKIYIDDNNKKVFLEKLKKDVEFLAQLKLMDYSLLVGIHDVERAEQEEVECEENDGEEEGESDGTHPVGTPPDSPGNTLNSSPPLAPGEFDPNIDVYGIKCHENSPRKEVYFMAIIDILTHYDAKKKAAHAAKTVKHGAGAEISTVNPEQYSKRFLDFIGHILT
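Enzyme plus substrate dispensed, test compounds pinned in, then ATP (5 microM final) added. After 60 min at RT, ADP-Glo reagent 1 for 45 min and reagent 2 for 30 min preceded luminescence imaging.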
PI4K2A block: blocks human PI4K2A kinase activity | Q9BTU6 | purified PI4K2A, ADP-Glo luminescence, 1 h; active compounds read low | activity change, negative = inhibition, % at 76.9 µM | 420,000 tested, 0.13% active; in the data active = activity change below about -50%; inconclusive = mostly about -30% to -49%;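 note: -100% = wells without enzyme as full effect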
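Compounds are screened against recombinant PI4K2A using PI as substrate and ATP, the latter dispensed at 300 microM. Reactions run one hour at ambient temperature before ADP-Glo detection; full inhibition defined by wells lacking enzyme.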
Numbers without * were called inactive; i = inactive; ? = inconclusive; . = not tested or not shown. Sampled rows, rich in hits. Any-hit rate of the full collection: about 1.8%. Cut-off read from the data, not from the text of the source, unless noted: active = activity change below about -65%; inconclusive = mostly about -30% to -63%; inactive = weaker than that. Unless noted, % is set by controls: 0 for no effect and ±100 for the full control effect.

SMILES | CtBP-E1A blk | Six1-Eya2 blk | pAkt inh | PI5P4K alpha inh | PI4K2A block
Cc1ccc(C(=O)CSc2nnc(-c3ccco3)n2Cc2ccccc2)cc1 | -17 | -8 | -109%* | -51* | -3
Nn1c(SC/C=C/c2ccccc2)nnc1-c1cccnc1 | -1 | 6 | i | . | 0
O=C(CSc1nc2nn(-c3ccccc3)c(=O)c-2c2n1CCCCC2)c1ccc(O)c(O)c1 | -5 | -25 | i | -54* | -6
CCCC(=O)OCCNc1cc(SCc2ccco2)c2nonc2c1[N+](=O)[O-] | -25 | ? | i | -61* | ?
C#CCOCCOCCOCCNc1nc(N2CCN(C(=O)CCCCCCCCCCNC(=O)Cn3cc(CCCCCN)nn3)CC2)nc(N2CCN(C(=O)CCCCCCCCCCNC(=O)[C@H](CO)n3cc(CCCCCN)nn3)CC2)n1 | -12 | -8 | i | -58* | -3
COc1ccc(Cc2c(O)nc(SC)n(C(C)=O)c2=O)cc1 | -6 | -29 | . | -75* | -2
CCN1C=CC(=C2C(=O)c3ccccc3C2=O)C=C1 | -8 | -8 | i | . | -52*
COc1ccc(N2CC(C(=O)N/N=C/c3cc([N+](=O)[O-])ccc3O)CC2=O)cc1 (stereo unspecified) | -77* | -90* | i | -23 | 5
CCCn1nnnc1SCC(=O)Nc1ccc(F)cc1 | 5 | 6 | i | -8 | 11
NC(=O)c1ccc(NC(=O)COC(=O)/C=C/c2ccc(Br)o2)cc1 | -3 | ? | i | -58* | -5
Cc1cc([N+](=O)[O-])nn1CC(=O)N/N=C/c1ccccc1F | -4 | -3 | i | -6 | 3
CC1=C(C#N)C(=O)NC(=O)/C1=C/c1ccc(-c2ccc(S(N)(=O)=O)cc2)o1 | 1 | -21 | i | -96* | -13
O=C(/C=C/c1ccc(Cl)cc1)NCCN1CCOCC1 | 12 | -1 | -95%* | . | 3
CC(=O)Nc1cc(C(=O)CSc2nnc(C3CC3)n2C2CC2)ccc1O | . | -10 | i | -72* | -11
CC1=NN(c2ccc(Cl)cc2)C(=O)C1 | 6 | -9 | i | -1 | ?
CCn1c(CSc2nc3ccccc3s2)nnc1SCC(=O)NCC(=O)OC | 2 | 1 | i | . | 2
O=c1c(C(c2ccc(Br)cc2)c2c(O)nc3n(c2=O)CCS3)c(O)nc2n1CCS2 | 2 | -5 | i | -21 | -2
CCN(C(=O)COC(=O)C1CCN(S(=O)(=O)c2ccc3c(c2)OCCO3)CC1)C1CCS(=O)(=O)C1 (stereo unspecified) | -9 | 4 | i | -5 | -2
Cn1c(=O)[nH]c(=O)c2c1nc(NCc1ccco1)n2CCCc1ccccc1 | 0 | -6 | i | 0 | 2
CCCCOc1ccc(-c2c(C#N)c(N)[nH]c(=S)c2C#N)cc1 | . | -8 | i | -95* | -4
Cc1cc(-c2nnc3n2N=C(c2ccc(-c4ccccc4)cc2)CS3)n[nH]1 | -69* | -72* | i | ? | 1
COc1ccc(-c2cc3nc(C4CCN(C(=O)OC(C)(C)C)CC4)c(C(=O)O)cn3n2)cc1 | -1 | 0 | i | . | -3
O=C(Nc1ccccc1)Nc1cccc2ccccc12 | -10 | 6 | i | 10 | 4
Fc1ccccc1Nc1n[nH]c(=S)s1 | 0 | -3 | i | -74* | 0
O=C(COC(=O)COc1ccc(Br)cc1)NCCC1=CCCCC1 | -27 | 46 | i | 14 | 2
SMILES | CtBP-E1A blk | Six1-Eya2 blk | pAkt inh | PI5P4K alpha inh | PI4K2A block
Cc1ccc(C(=O)Nc2cccc(O)c2)cc1S(=O)(=O)N1CCCCCC1 | -13 | ? | i | -6 | -21
CCn1ncc(Br)c1C(=O)Nc1ccc2c(c1)OCCO2 | -5 | 21 | i | -7 | 5
CCCNC(=O)c1ccc2c(=O)c(O)c(-c3ccsc3)[nH]c2c1 | -76* | ? | i | -14 | 0
C=CCn1c(SCc2ccc(Br)cc2F)nc2cc(C(=O)O)ccc2c1=O | -1 | 3 | i | -61* | -5
CCOC(=O)C1CCCN(C2=C(NS(=O)(=O)c3ccc(Br)cc3)C(=O)c3ccccc3C2=O)C1 (stereo unspecified) | . | -71* | i | 0 | -18
O=c1[nH]c(/C=C/c2ccccc2)c([N+](=O)[O-])c(=O)[nH]1 | 1 | ? | i | -76* | -18
COc1ccccc1N1CCN(C(=O)c2cc3n(n2)C(C(F)(F)F)CC(c2ccco2)N3)CC1 (stereo unspecified) | 0 | 7 | -107%* | 3 | -6
